Reference: PubChem BioAssay (EPA / NIEHS)
Inconclusive results are not listed. Calls of active or inactive are those of the source. How the source made its calls, unless noted: active means hit-call score of the fitted dose curve at least 0.9, where 1 is the maximum; inactive means score below 0.9.

Tests used:
[1] = read-out: Vascular endothelial growth factor receptor 2 (Homo sapiens) (UniProt P35968); assay: BSK_4H_VEGFRII: BioMAP Diversity Plus: 4H Assay for Vascular endothelial growth factor receptor 2 (VEGFR2) Biomarker Activity (AID 2283031); details: primary human endothelial cells (HUVEC); actives raise or lower the signal;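 on AC50: cell-surface VEGFR2 protein level quantified by ELISA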
Procedure, shortened: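 Primary human umbilical vein endothelial cells (4H system), 24 h exposure; cell-surface VEGFR2 measured by ELISA. Bidirectional fitting versus DMSO; cytotoxicity checked in parallel by SRB total-protein staining.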

[2] = read-out: Human Leukocyte Antigen - DR isotype (HLADR), HLA-DRA (gene 3122); assay: BSK_BE3C_HLADR: BioMAP Diversity Plus: BE3C Assay for Human Leukocyte Antigen - DR isotype (HLADR) Biomarker Activity (AID 2283032); details: primary human bronchial epithelial cells; actives raise or lower the signal
Procedure, shortened: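 Signal came from an ELISA for HLA-DR in human bronchial epithelial primary cells harvested 24 h after treatment; gain- and loss-of-signal fitting used DMSO controls as reference.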

[3] = read-out: Interleukin-8 (IL8), CXCL8 (gene 3576); assay: BSK_CASM3C_IL8: BioMAP Diversity Plus: CASM3C Assay for Interleukin-8 (IL8) Biomarker Activity (AID 2283042); details: primary human coronary artery smooth muscle cells; actives raise or lower the signal
[4] = read-out: Low-density lipoprotein receptor (LDLR), LDLR (gene 3949); assay: BSK_CASM3C_LDLR: BioMAP Diversity Plus: CASM3C Assay for Low-density lipoprotein receptor (LDLR) Biomarker Activity (AID 2283045); details: primary human coronary artery smooth muscle cells; actives raise or lower the signal;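 further: LDLR protein level on the cell surface quantified by ELISA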
[5] = read-out: Urokinase-type plasminogen activator receptor (uPAR), PLAUR (gene 5329); assay: BSK_CASM3C_uPAR: BioMAP Diversity Plus: CASM3C Assay for Urokinase-type plasminogen activator receptor (uPAR) Biomarker Activity (AID 2283054); details: primary human coronary artery smooth muscle cells; actives raise or lower the signal;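 further: cell-surface uPAR protein level quantified by ELISA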
[6] = read-out: E-selectin (Homo sapiens) (UniProt P16581); assay: BSK_LPS_Eselectin: BioMAP Diversity Plus: LPS Assay for Eselectin Biomarker Activity (AID 2283077); details: primary human HUVEC with PBMC; actives raise or lower the signal
Procedure, shortened: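 Human umbilical vein endothelial cells co-cultured with PBMC under LPS stimulation; cell-surface E-selectin measured by ELISA 24 h after dosing. Change in either direction versus DMSO, with SRB total-protein staining in parallel cultures for cytotoxicity.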

[7] = read-out: Interleukin-8 (IL8), CXCL8 (gene 3576); assay: BSK_LPS_IL8: BioMAP Diversity Plus: LPS Assay for Interleukin-8 (IL8) Biomarker Activity (AID 2283078); details: primary human HUVEC with PBMC; actives raise or lower the signal
Procedure, shortened: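 Human umbilical vein endothelial cells co-cultured with PBMC, LPS-stimulated, exposed to compound for 24 h. IL-8 quantified by ELISA; fitted in both directions against DMSO, with SRB total-protein staining of parallel cultures for cytotoxicity.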

[8] = BSK_LPS_SRB: Viability Assessment in the BioMAP Diversity Plus: LPS Assay (AID 2283079); details: primary human HUVEC with PBMC;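 further: total protein by sulforhodamine B absorbance as a cytotoxicity measure; measured one day after compound addition; fitted in both directions against DMSO so loss or gain of signal counts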
Procedure, shortened: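 Co-culture of human umbilical vein endothelial cells and PBMC, read 24 h after dosing. Total protein by 0.1% SRB staining after 10% TCA fixation, absorbance at 560 nm; bidirectional fit against DMSO.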

[9] = read-out: Monocyte Chemoattractant Protein-1 (MCP1), CCL2 (gene 6347); assay: BSK_LPS_MCP1: BioMAP Diversity Plus: LPS Assay for Monocyte Chemoattractant Protein-1 (MCP1) Biomarker Activity (AID 2283081); details: primary human HUVEC with PBMC; actives raise or lower the signal;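 on AC50: secreted MCP-1 protein quantified by ELISA in culture supernatant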
Procedure, shortened: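 Human umbilical vein endothelial cells co-cultured with PBMC, LPS-stimulated; secreted MCP-1 measured by ELISA 24 h after compound addition. Bidirectional curve fitting against DMSO baseline; SRB total-protein staining in parallel cultures for cytotoxicity.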

[10] = read-out: Macrophage colony-stimulating factor (MCSF), CSF1 (gene 1435); assay: BSK_LPS_MCSF: BioMAP Diversity Plus: LPS Assay for Macrophage colony-stimulating factor (MCSF) Biomarker Activity (AID 2283083); details: primary human HUVEC with PBMC; actives raise or lower the signal
Procedure, shortened: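 HUVEC–PBMC co-culture, M-CSF measured by ELISA 24 h after chemical dosing. Fitted in both directions relative to DMSO as negative control; overt cytotoxicity assessed by SRB total-protein staining in parallel cultures.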

[11] = read-out: Tissue Factor, F3 (gene 2152); assay: BSK_LPS_TissueFactor: BioMAP Diversity Plus: LPS Assay for Tissue Factor Biomarker Activity (AID 2283084); details: primary human HUVEC with PBMC; actives raise or lower the signal
Procedure, shortened: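 Human umbilical vein endothelial cells co-cultured with PBMC were dosed with compound. Cell-surface CD142 was measured by ELISA 24 h later. Activity was fitted bidirectionally against DMSO, with SRB total-protein staining in parallel cultures for cytotoxicity.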

[12] = read-out: Tumor necrosis factor (Homo sapiens) (UniProt P01375); assay: BSK_LPS_TNFa: BioMAP Diversity Plus: LPS Assay for Tumour Necrosis Factor alpha (TNFa) Biomarker Activity (AID 2283085); details: primary human HUVEC with PBMC; actives raise or lower the signal
Procedure, shortened: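 Primary human vascular co-culture of HUVEC and PBMC; TNFa ELISA 24 h after treatment, analysed as increase or decrease relative to DMSO control.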

[13] = read-out: Vascular cell adhesion molecule 1 (VCAM1), VCAM1 (gene 7412); assay: BSK_LPS_VCAM1: BioMAP Diversity Plus: LPS Assay for Vascular cell adhesion molecule 1 (VCAM1) Biomarker Activity (AID 2283086); details: primary human HUVEC with PBMC; actives raise or lower the signal
Procedure, shortened: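 Primary human vascular co-culture (umbilical vein endothelium plus PBMC) stimulated with LPS received chemical; 24 h later VCAM-1 was read by ELISA. Overt cytotoxicity was assessed by sulforhodamine B staining of parallel cultures at the same time point.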

CD40, CD40 (gene 958) = assay: BSK_SAg_CD40: BioMAP Diversity Plus: SAg Assay for CD40 Biomarker Activity (AID 2283088); details: primary human HUVEC with PBMC; actives raise or lower the signal
Procedure, shortened: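 HUVEC plus PBMC co-culture, superantigen-activated, with CD40 read by ELISA 24 h after dosing. Curves fitted in both directions against DMSO. Overt cytotoxicity checked by parallel SRB total-protein staining.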

CD69, CD69 (gene 969) = assay: BSK_SAg_CD69: BioMAP Diversity Plus: SAg Assay for CD69 Biomarker Activity (AID 2283089); details: primary human HUVEC with PBMC; actives raise or lower the signal;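 on AC50: cell surface CD69 protein quantified by ELISA with fluorescence detection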
Procedure, shortened: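 Endothelial/PBMC co-culture; chemical added; 24 h incubation; CD69 ELISA with fluorescence detection; bidirectional fit vs DMSO.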

[14] = read-out: Monocyte Chemoattractant Protein-1 (MCP1), CCL2 (gene 6347); assay: BSK_SAg_MCP1: BioMAP Diversity Plus: SAg Assay for Monocyte Chemoattractant Protein-1 (MCP1) Biomarker Activity (AID 2283090); details: primary human HUVEC with PBMC; actives raise or lower the signal
Procedure, shortened: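 MCP-1 levels in the endothelial–PBMC SAg co-culture were quantified by ELISA at 24 h post-dosing; both increases and decreases versus DMSO scored. Cytotoxicity monitored by SRB total protein in parallel cultures.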

[15] = read-out: E-selectin (Homo sapiens) (UniProt P16581); assay: BSK_SAg_Eselectin: BioMAP Diversity Plus: SAg Assay for Eselectin Biomarker Activity (AID 2283091); details: primary human HUVEC with PBMC; actives raise or lower the signal
Procedure, shortened: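 Human umbilical vein endothelial cells co-cultured with peripheral blood mononuclear cells, SAg system. E-selectin is measured by ELISA 24 h after dosing and fitted bidirectionally against DMSO. Cytotoxicity is checked by SRB staining of parallel cultures.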

[16] = read-out: Monokine induced gamma interferon (MIG), CXCL9 (gene 4283); assay: BSK_SAg_MIG: BioMAP Diversity Plus: SAg Assay for Monokine induced gamma interferon (MIG) Biomarker Activity (AID 2283092); details: primary human HUVEC with PBMC; actives raise or lower the signal
Procedure, shortened: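 Measures CXCL9 protein by ELISA in a human vascular primary-cell co-culture (umbilical vein endothelium with PBMC) 24 h after chemical addition. Activity is scored up or down from the DMSO control.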

[17] = BSK_SAg_PBMCCytotoxicity: PBMC Cytotoxicity Assessment in the BioMAP Diversity Plus: SAg Assay (AID 2283093); details: primary human HUVEC with PBMC;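 further: PBMC viability measured as Alamar Blue reduction fluorescence at 546/580 nm; fitted both ways against DMSO so a hit may be loss or gain of signal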;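 on AC50: PBMC superantigen activated with SEB plus TSST-1 one hour after compound addition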
Procedure, shortened: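 Human umbilical vein endothelial cells co-cultured with PBMC; PBMC (75,000/well) pre-treated with compound 1 h, then activated with SEB and TSST-1 (20 ng/mL final each) for 90 h. Alamar Blue added 6 h, fluorescence 546/580 nm; bidirectional fit versus DMSO.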

[18] = target: Estrogen receptor (Homo sapiens) (UniProt P03372); assay: ATG_ERa_TRANS: Attagene TRANS-FACTORIAL HepG2 Assay for human Estrogen Receptor alpha (ERa) (AID 2282970; active means hit-call score of the fitted dose curve at least 0.9, where 1 is the maximum); details: HepG2 Attagene TRANS ERa GAL4 reporter, mRNA
Estrogen receptor (Homo sapiens), sequence (P03372 whole entry, looked up, the tested form may be a part): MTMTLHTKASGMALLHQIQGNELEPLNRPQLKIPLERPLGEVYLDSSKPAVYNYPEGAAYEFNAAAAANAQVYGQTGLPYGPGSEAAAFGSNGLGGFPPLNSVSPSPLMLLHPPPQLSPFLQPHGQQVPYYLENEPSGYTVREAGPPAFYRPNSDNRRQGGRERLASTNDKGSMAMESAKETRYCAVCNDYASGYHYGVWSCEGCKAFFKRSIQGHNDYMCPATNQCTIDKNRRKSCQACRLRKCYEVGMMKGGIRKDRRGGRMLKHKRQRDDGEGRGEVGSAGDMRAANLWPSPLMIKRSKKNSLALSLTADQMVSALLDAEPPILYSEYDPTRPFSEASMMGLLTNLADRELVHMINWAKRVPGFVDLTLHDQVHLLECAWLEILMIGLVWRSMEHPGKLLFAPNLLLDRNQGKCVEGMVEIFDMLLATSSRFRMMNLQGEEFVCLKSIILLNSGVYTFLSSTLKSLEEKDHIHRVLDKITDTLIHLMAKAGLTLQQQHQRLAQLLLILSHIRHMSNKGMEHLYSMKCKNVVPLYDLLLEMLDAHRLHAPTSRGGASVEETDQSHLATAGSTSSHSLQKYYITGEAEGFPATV
Procedure, shortened: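 HepG2 cells transiently transfected with multiplexed GAL4-UAS reporter units read out chimeric NR-Gal4 activity. After 24 h compound exposure, reporter mRNA was quantified by RT-PCR, 6-FAM labeling, HpaI digestion and capillary electrophoresis, relative to DMSO.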

Measured: AC50

E-selectin (Homo sapiens), sequence (P16581 whole entry, looked up): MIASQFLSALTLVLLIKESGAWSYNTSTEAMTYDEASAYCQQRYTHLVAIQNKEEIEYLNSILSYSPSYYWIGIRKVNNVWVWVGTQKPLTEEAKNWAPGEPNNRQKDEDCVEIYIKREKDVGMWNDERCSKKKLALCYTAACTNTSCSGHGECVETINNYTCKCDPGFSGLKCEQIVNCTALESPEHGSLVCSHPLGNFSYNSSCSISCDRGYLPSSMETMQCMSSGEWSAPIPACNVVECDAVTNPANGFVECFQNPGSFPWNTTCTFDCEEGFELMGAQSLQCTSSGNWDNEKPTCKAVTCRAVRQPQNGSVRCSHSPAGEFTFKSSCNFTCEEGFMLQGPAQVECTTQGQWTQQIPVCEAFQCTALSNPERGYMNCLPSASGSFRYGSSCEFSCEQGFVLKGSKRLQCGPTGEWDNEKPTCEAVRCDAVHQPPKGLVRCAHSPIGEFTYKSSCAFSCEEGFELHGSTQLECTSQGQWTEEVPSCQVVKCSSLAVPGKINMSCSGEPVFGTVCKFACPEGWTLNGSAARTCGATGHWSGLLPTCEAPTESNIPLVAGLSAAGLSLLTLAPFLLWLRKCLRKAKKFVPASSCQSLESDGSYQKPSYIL
Tumor necrosis factor (Homo sapiens), sequence (P01375 whole entry, looked up): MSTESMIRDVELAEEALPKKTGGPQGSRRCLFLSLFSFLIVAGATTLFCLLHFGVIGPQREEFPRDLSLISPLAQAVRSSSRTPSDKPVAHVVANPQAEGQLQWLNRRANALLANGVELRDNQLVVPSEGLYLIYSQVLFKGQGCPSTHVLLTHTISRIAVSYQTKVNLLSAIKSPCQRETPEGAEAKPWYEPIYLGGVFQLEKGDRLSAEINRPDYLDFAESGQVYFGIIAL

CCc1cc(C)cc(CC)c1-c1c(OC(=O)C(C)(C)C)n2n(c1=O)CCOCC2
active: [2] 3.97 µM | [4] 2.79 µM | [7] 0.016 µM | [13] 3.97 µM
not listed: [18]
inactive: all other assays above

C=CC(=O)OCC(CC)CCCC (centres undefined)
active: [9] 0.016 µM | [13] 7.48 µM
not listed: [18]
inactive: all other assays above

c1ccc(P(c2ccccc2)c2ccccc2)cc1
active: [18] 15.2 µM

CC(C)CCCCCCCOP(=O)(Oc1ccccc1)Oc1ccccc1
active: [18] 5.78 µM | [1] 10.9 µM | [2] 13.9 µM | [4] 6.45 µM | [6] 23 µM | [8] 23.7 µM | [9] 20 µM | [10] 15.3 µM | [11] 31 µM | [12] 30.4 µM | [13] 27.8 µM | CD40, CD40 (gene 958) 26.2 µM | CD69, CD69 (gene 969) 16.7 µM | [14] 20 µM | [15] 24.4 µM | [16] 35 µM | [17] 31 µM
inactive: [3] | [5] | [7]
